# According to PubChem BioAssay AID602346 (Broad Institute, 2012):
# Out of some 340,000 compounds screened, about 1,200 (0.35%) were called active. The entries come from a sample that favours actives as a whole. A number with no mark means an inactive call. Rule as the data show it: active = inhibition above about 50% (passing the limit was not always enough); inconclusive = no clear call, values can overlap the other calls; inactive = below about 31%.
# Assay: HIV Vif self-association inhibitors, primary screen, imaging, HEK293T, single point (AID 602346)
# Settings: HEK293T cells, Vif self-association by quenched fluorescence, 24 h, at 7.49 µM, stronger effect = higher value
row,SMILES,inhibition
1,Cc1ccc(C)c(N2CCN(S(=O)(=O)c3c(C)[nH]c(C)c3C(=O)N3CCCC3)CC2)c1,1.25%
2,CC(C)(C)n1nc(Cc2cccc3ccccc23)c(C#N)c1N,13.5%
3,O=C(NCc1cccnc1)Nc1cccc(NC(=O)NCc2cccnc2)c1F,56% (active)
4,O=C(NC1=CC(=O)c2ccccc2C1=O)c1ccccc1,120% (active)
5,CC[C@@H]1Cc2cc(O)ccc2C2=C1c1ccc(O)cc1C[C@H]2CC,85.1% (active)
6,CC1(Oc2ccccc2-c2ccno2)CCN(Cc2ccc(-c3ccccc3)o2)C1 (stereo unspecified),4.47%
7,CCc1nc2ccc(C(=O)NCc3ccc(OC)cc3)cn2c1N(CC)Cc1cccc(Br)c1,4.42%
8,CN(C)CCNC(=O)c1ccc(-c2cn3c(-c4ccc(Oc5ccccc5)cc4)cnc3cn2)cc1,1.97%
9,O=C(CCCN1C(=O)C(c2ccccc2)Oc2cccnc21)Nc1ccccc1Br (stereo unspecified),6.43%
10,Cc1ccc(-c2cnc(C(O)c3cc(Cl)cc(Cl)c3)[nH]2)cc1 (stereo unspecified),-6.84%
11,CCCCN(C=O)c1c(CC)nc2c(OCCC3CCCCC3)cccn12,-3.38%
12,O=C(COC(=O)c1ccccc1)Nc1cccc(S(=O)(=O)N2CCOCC2)c1,6.23%
13,COc1ccc(Cc2nnc(SCC(=O)Nc3ccc(C)c(C)c3)o2)cc1OC,3.15%
14,CCOC1=C2[C@H]([C@H]3C(=O)N(c4ccccc4)C(=O)[C@H]3C1)[C@@H](c1ccccc1)N(S(=O)(=O)c1ccc(C)cc1)[C@H]2c1ccccc1,6.5%
15,Cc1ccccc1OS(=O)(=O)c1cccc([N+](=O)[O-])c1,-0.237%
16,COC(=O)NNC1=CC(=O)CC(C)(C)C1,7.17%
17,CC(=O)Nc1cc(-c2ccc(N3CCN(C)CC3)cc2)cn2c(-c3ccc(F)cc3)cnc12,-22.4%
18,CC(C)=CCc1c(O)c(CC=C(C)C)c2occ(-c3ccc(O)cc3)c(=O)c2c1O,6.99%
19,CCC(=O)Nc1ccc(S(=O)(=O)Nc2c(NC)c3ccccc3oc2=O)cc1,-6.99%
20,CC1(C(=O)NCc2ccc(F)c(F)c2)Cc2c(-c3ccc4c(c3)OCO4)ccnc2O1 (stereo unspecified),-5.82%
21,NC(Cc1ccccc1)c1csc(Nc2cc(Oc3ccccc3)ncn2)n1 (stereo unspecified),-3.02%
22,CC1CCN(CC(=O)Nc2nccs2)CC1,50.9% (active)

row,SMILES,inhibition
1,O=C(Nc1ccc2oc(-c3ccccc3F)nc2c1)c1ccco1,4.71%
2,Cc1ccc(C(=O)N/C(=C\c2ccc(F)cc2)C(=O)NCCN2CCOCC2)cc1,4.18%
3,O=C(NCCN1CCOCC1)c1ccccc1N1C(=O)[C@@H]2Cc3c([nH]c4ccccc34)C(c3cccc(Cl)c3)N2C1=O (stereo partly specified),2.4%
4,CN(C)CCNC(=O)c1cccc(-c2cnc3c(NC=O)cc(-c4cccc(C(F)(F)F)c4)cn23)c1,5.61%
5,COc1ccc(-c2cc(C(F)(F)F)nc(S(C)(=O)=O)n2)cc1OC,90.1% (active)
6,C[C@@H]1CN([C@H](C)CO)S(=O)(=O)c2ccc(C#C[C@@H](C)O)cc2O[C@@H]1CN(C)Cc1ccc(-c2ccccc2)cc1,-0.002%
7,COc1ccc(CN2CCN(Cc3ccc(OC)c(OC)c3OC)CC2)cc1,-0.337%
8,CC1(C(=O)Nc2cccc(Oc3ccccc3)c2)CCN1Cc1ccccc1Cl (stereo unspecified),1.11%
9,COc1ccc(-c2cc(NC=O)c3ncc(-c4cc(OC)c(OC)c(OC)c4)n3c2)c(OC)c1,21.8%
10,O=CNc1cc(-c2ccc(C(=O)N3CCOCC3)cc2)cn2c(-c3ccc(F)cc3)cnc12,6.34%
11,COc1ccc(CC(NC(C)=O)C(=O)NC2CCN(C(=O)C3CC3)CC2)cc1OC (stereo unspecified),-0.652%
12,O=C(NCc1cccnc1)c1ccccc1NC(=O)c1c(F)cccc1F,-6.43%
13,Nc1nnc2c(C(F)(F)F)nc3ccccc3n12,44%
14,CCCCC[C@@H]1C=C(C(=O)OCC)[C@H](c2ccccc2)N1S(=O)(=O)c1ccc(C)cc1,3.46%
15,NS(=O)(=O)c1cccc(NC(=O)COC(=O)/C=C/c2ccco2)c1,40.9%
16,O=C(c1ccco1)N1CCN(C(=O)C2c3ccccc3Oc3ccccc32)CC1,2.39%
17,CCC(CO)Oc1cc(NC(=O)c2cccc(F)c2)c2ncn(C(C)C)c2c1 (stereo unspecified),-4.4%
18,CCOC(=O)C1CCCN(C(=O)c2cc(-c3cccs3)oc2C)CC1 (stereo unspecified),-8.46%
19,Cn1c(N)cc(-c2ccc(F)cc2)c(C#N)c1=O,-9.36%
20,Cc1ccc(C(NC(=O)C2CCN(CCOc3ccc(Cl)cc3Cl)CC2)c2ccccn2)cc1 (stereo unspecified),4.63%
21,O=C(Nc1cccc(-n2cnnn2)c1)c1cccnc1,1.28%
22,Cc1cc2cc3n(c2nn1)N=C(Cl)CC3,29.1%

row,SMILES,inhibition
1,CCCCC(=O)N(C)c1c(CC)nc2c(OCc3ccc(Cl)cc3Cl)cccn12,1.33%
2,COc1cccc(NC(=O)CSc2nnc(Cc3ccc(OC)c(OC)c3)o2)c1,60.1% (active)
3,COc1ccc(NC(=O)C2=C(C)NC(=O)NC2c2ccccc2[N+](=O)[O-])cc1 (stereo unspecified),-2.26%
4,Cc1nc2c(OCc3ccc(Cl)cc3)cccn2c1N(C)Cc1cccs1,-12.4%
5,CC(C)Oc1ccc(CN2CCC2(C)C(=O)NCc2ccc(C(F)(F)F)cc2)cc1 (stereo unspecified),-4.01%
6,C[C@@H]1CCCCO[C@H](CN(C)Cc2ccccc2)[C@@H](C)CN([C@H](C)CO)C(=O)c2cc(NS(=O)(=O)c3ccc(Cl)cc3)ccc2O1,8.14%
7,CC(C)N=C1CCCC1C(=S)SSC(=S)C1CCCC1=NC(C)C (stereo unspecified),0.152%
8,O=C(/C=C\c1cn(-c2ccccc2)nc1-c1cccs1)N1CCOCC1,87.7% (active)
9,CCN(CC)CCn1c2ccc(Cl)cc2c2nc(C)sc21,16.1%
10,O=C(NCc1cccc(Cl)c1)C1CCN(c2nnc(N3CCCC3=O)s2)CC1,3.92%
11,COc1ccc(OC)c(NC(=O)COC(=O)Cc2ccsc2)c1,9.67%
12,CC1(C)CC(=O)C=C(NC2CC(C)(C)NC(C)(C)C2)C1,65.2% (active)
13,COc1ccc(O)c(C(=O)c2cnc3c(c2)c(-c2ccc(F)cc2)c(C#N)c(=O)n3C)c1,1.06%
14,CCOP(=O)(OCC)C(Cc1ccccc1)N=C(c1ccccc1)c1ccccc1 (stereo unspecified),-3.63%
15,O=C(COc1ccccc1Cl)Nc1ccc(C(=O)c2ccc(C(=O)O)cc2)cc1,21.3%
16,COc1cccc(CNc2nc3cc(-c4csc5ccccc45)sc3c(=O)n2C)c1,-4.94%
17,O=C(COC(=O)/C=C/c1ccc(Br)o1)Nc1cccc(S(=O)(=O)N2CCOCC2)c1,72.1% (active)
18,CCN(CC)C(=O)C1=C(C)N(Cc2ccc(C(C)(C)C)cc2)C(=O)C(CC(=O)NCc2cccc3ccccc23)C1 (stereo unspecified),-1.52%
19,CCN(CC)CCCC(C)n1c2nc(=O)[nH]c(=O)c-2nc2cc(Cl)ccc21 (stereo unspecified),128% (active)
20,CC(C)Nc1nc(NCCOc2ccccc2Cl)c2sccc2n1,-13.3%
21,Cc1ccc(C(=O)NC(=S)NCCN2CCOCC2)cc1,50.2% (active)
22,O=c1[nH]c(=O)n(Cc2ccco2)c2c1C(C(F)(F)F)(C(F)(F)F)N=C(c1ccco1)N2,51.3% (active)

row,SMILES,inhibition
1,COc1ccc(/C=C(\C#N)c2c[nH]c3ccccc23)cc1,52.1% (active)
2,COC(=O)c1ccc(COc2ccc(/C=N/NC(=O)C(=O)Nc3ccc(OC)cc3)cc2OC)o1,4.89%
3,O=c1[nH]c2ccccc2n1C1CCN(CCOc2ccccc2)CC1,-4.07%
4,Cn1c(/C(C#N)=C2/CCCCCN2)nc2ccccc21,5.07%
5,CC1(C(=O)Nc2cccc3c2CCCC3)CCN1C(=O)CCc1ccc(Cl)cc1Cl (stereo unspecified),-0.855%
6,CC(=O)c1ccc(Nc2nc(C(N)c3ccccc3)cs2)cc1 (stereo unspecified),-5.96%
7,CSCCC(c1nnnn1Cc1ccccc1)N1CCN(C/C=C/c2ccccc2)CC1 (stereo unspecified),-1.75%
8,CCc1nc2c(OCc3ccc(C(F)(F)F)cc3)cccn2c1N(C)C(=O)CC(C)C,-5.03%
9,COc1ccc(C(CNC(=O)COc2ccccc2OC)N2CCCCC2)cc1 (stereo unspecified),-2.23%
10,O=C1[C@H]2[C@@H](c3ccc(C(F)(F)F)cc3)N[C@]3(CCCN(Cc4ccc(Br)cc4)C3=O)[C@H]2C(=O)N1Cc1ccccc1,1.02%
11,COc1ccc(N/C=C(\C2OC(=O)c3ccccc32)[N+](=O)[O-])cc1 (stereo unspecified),50.1% (active)
12,CN(C)C(=O)CCc1ccc2c3c([nH]c2c1)[C@]1(CCc2ccccc2)[C@@H](C(=O)N2CCCCC2)C[C@H](CC(=O)NCCC2=CCCCC2)C(=O)N1CC3,2.36%
13,C[C@H]1CN([C@@H](C)CO)C(=O)c2cc(C3=CCCCC3)cnc2O[C@@H]1CN(C)C(=O)Cc1ccccc1,-21%
14,CCCOc1ccc(F)cc1-c1cc(C(=O)NCc2ccc(F)cc2)[nH]n1,14.3%
15,COC(=O)c1cc(S(=O)(=O)N2CCN(c3cc(C)ccc3C)CC2)c[nH]1,51.4% (active)
16,COc1ccc(C2C(C(C)=O)=C(O)C(=O)N2CCc2c[nH]c3ccccc23)cc1 (stereo unspecified),-11.5%
17,CCN(CC)CCN(C(=O)c1ccc2c(c1)CCCC2)c1nc2c(OC)cccc2s1,-7.26%
18,CCCOc1ccccc1C1CC(=O)Nc2cc3c(cc21)OCO3 (stereo unspecified),-2.32%
19,COc1ccc(C2CC(c3ccc([N+](=O)[O-])cc3)=NN2C(C)=O)cc1 (stereo unspecified),1.95%
20,CCCN(CCC)c1nc2c(C)cccn2c(=O)c1/C=C1/SC(=S)N(Cc2ccco2)C1=O,146% (active)
